Here are results for eight compounds from PubChem BioAssay (NCI).

This is part of a sample that, as a whole, favours compounds with a hit. Of some 83,000 tested, about 20% had one in any assay.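 Treatment: one concentration, 48 hours, 96-well format. Scoring: percent growth, with anything below 10 considered active.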 Values without a mark were called inactive. The source made the active and inactive calls.

Test systems include NCI-H23 lung; NCI-H226 lung; NCI-H322M lung; HOP-62 NSCLC; NCI-H460 lung; HOP-92 NSCLC; NCI-H522 lung; A549/ATCC NSCLC; 786-0 renal; COLO 205 colon; DU-145 prostate; K-562 leukemia; MALME-3M melanoma; MDA-MB-231 breast; RXF 393 renal; SF-268 CNS; SF-295 CNS; SF-539 CNS; UACC-257 melanoma; M14 melanoma.
Common to all, as to assay: NCI-60 one-dose screen, 48 h (100 = growth as untreated, 0 = no growth, -100 = all killed)
Common to all, as to conditions: 10 µM unless noted

For `OCC(Nc1ncnc2ccc(-c3cnc4cnccn34)cc12)c1ccccc1` (stereo not given), the growth in the experiment with NCI-H23 lung is 57.8%; in the experiment with NCI-H226 lung it was 67.5%; in the experiment on NCI-H322M lung, 40%; with HOP-62 NSCLC it was 79.8%; in the experiment with NCI-H460 lung it was 89.4%; in the experiment with HOP-92 NSCLC it was 59.3%. For the same compound, the growth with NCI-H522 lung was 43.5%; in the experiment with A549/ATCC NSCLC, 74.2%; in the experiment with 786-0 renal, 64.4%; in the experiment on COLO 205 colon, 98.2%; in the experiment on DU-145 prostate, 47.4%; in the experiment on K-562 leukemia, 60.2%. Moreover, the growth with MALME-3M melanoma was 81.5%; in the experiment with MDA-MB-231 breast it was 83.2%; in the experiment with RXF 393 renal, 65.4%; in the experiment with SF-268 CNS, 75.9%; with SF-295 CNS, 64.7%; in the experiment on SF-539 CNS it was 79%. Besides, the growth is 80.7% with UACC-257 melanoma and 93.3% in the experiment on M14 melanoma.

Consider `C#CCOc1ccc(/C=N/Nc2nc(-c3ccc(OC)cc3)cs2)cc1`, for which the growth in the experiment with NCI-H23 lung was 68.9%; in the experiment on NCI-H226 lung, 63.7%; in the experiment on NCI-H322M lung, 95%; in the experiment with HOP-62 NSCLC, 97.6%; in the experiment on NCI-H460 lung, 77.3%; in the experiment with HOP-92 NSCLC, 68.6%. Besides, the growth in the experiment with NCI-H522 lung is 70.1%; in the experiment on A549/ATCC NSCLC it was 77%; in the experiment with 786-0 renal, 89.2%; with COLO 205 colon, 96.1%; with DU-145 prostate, 78.7%; with K-562 leukemia, 47.7%. Besides, the growth in the experiment with MALME-3M melanoma was 83.9%; in the experiment on MDA-MB-231 breast it was 91.3%; in the experiment on RXF 393 renal, 99.1%; in the experiment on SF-268 CNS, 87.2%; in the experiment with SF-295 CNS it was 66.8%; in the experiment with SF-539 CNS, 97.3%. Moreover, the results for the growth in the experiment on UACC-257 melanoma and in the experiment on M14 melanoma were 76.1% and 93.1%, respectively.

Consider `COC(=O)[C@@H](Cc1c[nH]c2ccccc12)NC(=O)CCCCOc1cc(O)c2c(=O)cc(-c3ccccc3)oc2c1`, for which the growth with NCI-H23 lung was 35.2%; with NCI-H226 lung, 88.8%; with NCI-H322M lung it was 95.8%; in the experiment with HOP-62 NSCLC, 96.2%; in the experiment on NCI-H460 lung it was 94.4%; with HOP-92 NSCLC it was 60.6%. The growth is 86.7% in the experiment on NCI-H522 lung; 86.7% with A549/ATCC NSCLC; 97% with 786-0 renal; 90.4% with COLO 205 colon; 93.3% with DU-145 prostate; 83.6% in the experiment on K-562 leukemia. Further, the growth was 94.3% in the experiment with MALME-3M melanoma; 81.7% in the experiment with MDA-MB-231 breast; 76.8% in the experiment on RXF 393 renal; 84.2% in the experiment on SF-268 CNS; 91.2% with SF-295 CNS; 90.3% in the experiment with SF-539 CNS. Moreover, the results for the growth in the experiment with UACC-257 melanoma and in the experiment on M14 melanoma were 97.1% and 97.2%, respectively.

In the case of `Cc1cc(=O)[nH]c(O)c1C#N`, the growth is 100% with NCI-H23 lung; 101% in the experiment on NCI-H226 lung; 98.1% with NCI-H322M lung; 94.8% in the experiment on HOP-62 NSCLC; 108% in the experiment on NCI-H460 lung; 97.4% in the experiment with HOP-92 NSCLC. In addition, the growth is 101% in the experiment with NCI-H522 lung; 103% with A549/ATCC NSCLC; 103% in the experiment with 786-0 renal; 107% in the experiment on COLO 205 colon; 108% with DU-145 prostate; 99.2% in the experiment with K-562 leukemia. Besides, the growth in the experiment with MALME-3M melanoma was 105%; in the experiment with MDA-MB-231 breast, 98.2%; with RXF 393 renal it was 114%; with SF-268 CNS it was 103%; with SF-295 CNS it was 102%; in the experiment on SF-539 CNS it was 97%. Also, the growth in the experiment with UACC-257 melanoma is 100%; in the experiment with M14 melanoma it was 94.4%.

Regarding `O=C(CSc1nnc(-c2ccc(Cl)cc2)n1-c1ccccc1)Nc1ccc(Cl)cc1`, the growth with NCI-H23 lung was 29.1%; in the experiment with NCI-H226 lung, 16%; in the experiment on NCI-H322M lung, 41.2%; with HOP-62 NSCLC it was 82.8%; in the experiment with NCI-H460 lung, 19.4%; in the experiment on HOP-92 NSCLC it was -5.1% (active). In addition, the growth is 39.5% in the experiment on NCI-H522 lung; 21.5% with A549/ATCC NSCLC; -50.2% (active) with 786-0 renal; 90.2% in the experiment on COLO 205 colon; 62.1% in the experiment with DU-145 prostate; 59.1% in the experiment with K-562 leukemia. Also, the growth was 51% with MALME-3M melanoma; 12.9% in the experiment with MDA-MB-231 breast; 22.9% in the experiment on RXF 393 renal; 41.4% in the experiment on SF-268 CNS; 17.2% in the experiment on SF-295 CNS; -15% (active) in the experiment with SF-539 CNS. In addition, the growth was 88.2% with UACC-257 melanoma and 62.7% in the experiment on M14 melanoma.

`Cc1ccc(/C(N)=N/C(N)=N/c2nc3ccccc3s2)cc1`: the growth in the experiment with NCI-H23 lung was 48.9%; in the experiment with NCI-H226 lung, 63.2%; with NCI-H322M lung it was 91.3%; in the experiment with HOP-62 NSCLC, -42.4% (active); in the experiment on NCI-H460 lung, 75.7%; in the experiment with HOP-92 NSCLC, 122%. For the same compound, the growth in the experiment with NCI-H522 lung is 100%; in the experiment on A549/ATCC NSCLC, 19.6%; with 786-0 renal, 109%; with COLO 205 colon, 120%; in the experiment with DU-145 prostate it was 96.5%; with K-562 leukemia, 82.5%. Moreover, the growth with MALME-3M melanoma is 110%; in the experiment with MDA-MB-231 breast it was 89.9%; in the experiment with RXF 393 renal, 103%; in the experiment with SF-268 CNS it was 103%; with SF-295 CNS, 32.9%; in the experiment on SF-539 CNS, 108%. The growth with UACC-257 melanoma is 111%; in the experiment with M14 melanoma it was 107%.

As to `O=C(CCCCCCNC(=O)C(O)(O)C(F)(F)F)Nc1ccc(Br)cc1`, the growth is 10.9% in the experiment with NCI-H23 lung; 37.2% in the experiment with NCI-H226 lung; 27.1% with NCI-H322M lung; -9.13% (active) in the experiment with HOP-62 NSCLC; 12.5% in the experiment with NCI-H460 lung; -5.9% (active) in the experiment with HOP-92 NSCLC. The growth in the experiment on NCI-H522 lung is -36.6% (active); in the experiment on A549/ATCC NSCLC it was 7.9% (active); with 786-0 renal it was 25.4%; with COLO 205 colon it was -60.8% (active); with DU-145 prostate, 0.633% (active); in the experiment with K-562 leukemia, 15.2%. In addition, the growth in the experiment with MALME-3M melanoma is 10.1%; in the experiment with MDA-MB-231 breast it was 28.4%; with RXF 393 renal it was -38.1% (active); in the experiment with SF-268 CNS, 8.01% (active); in the experiment on SF-295 CNS, -25.3% (active); in the experiment with SF-539 CNS, 18.5%. The results for the growth with UACC-257 melanoma and in the experiment with M14 melanoma were 15.5% and 25.1%, respectively.

Turning to `C#CCN(C)CCCOc1ccc(NC(=O)CCCCCCC(=O)NO)cc1Cl`, the growth in the experiment with NCI-H23 lung was 28.1%; in the experiment on NCI-H226 lung it was 63.1%; in the experiment with NCI-H322M lung, 26.5%; in the experiment with HOP-62 NSCLC it was 30.1%; in the experiment on NCI-H460 lung, 25.8%; in the experiment with HOP-92 NSCLC, -14% (active). Further, the growth with NCI-H522 lung is 12.8%; in the experiment with A549/ATCC NSCLC, 20.5%; with 786-0 renal it was 39.3%; in the experiment on COLO 205 colon, -26.1% (active); in the experiment with DU-145 prostate, 26.3%; with K-562 leukemia, 18.5%. For the same compound, the growth in the experiment with MALME-3M melanoma is 21.1%; in the experiment with MDA-MB-231 breast it was 16.3%; with RXF 393 renal, -44.3% (active); with SF-268 CNS it was 39.3%; in the experiment on SF-295 CNS, 7.83% (active); with SF-539 CNS it was 20.3%. Also, the growth is 25.6% in the experiment with UACC-257 melanoma and 23% in the experiment on M14 melanoma.
